Data reported in PubChem BioAssay AID2284169 (EPA ToxCast).
Active and inactive are the calls of the source. Rule for the calls: active = hit-call score of the fitted dose curve at least 0.9, where 1 is the maximum; inactive = score below 0.9.

What follows are compounds tested against human Opioid Receptor NOP (ORL1) Agonism, OPRL1 (gene 4987) (UniProt P41146) (assay: ERF_FR_GPCR_hOPRL1: Eurofins (ERF) G Protein-Coupled Receptor (GPCR) Radioligand Binding LeadHunter Assay for human Opioid Receptor NOP (ORL1) Agonism).
Sequence of human Opioid Receptor NOP (ORL1) Agonism, OPRL1 (gene 4987) (P41146 whole entry, looked up): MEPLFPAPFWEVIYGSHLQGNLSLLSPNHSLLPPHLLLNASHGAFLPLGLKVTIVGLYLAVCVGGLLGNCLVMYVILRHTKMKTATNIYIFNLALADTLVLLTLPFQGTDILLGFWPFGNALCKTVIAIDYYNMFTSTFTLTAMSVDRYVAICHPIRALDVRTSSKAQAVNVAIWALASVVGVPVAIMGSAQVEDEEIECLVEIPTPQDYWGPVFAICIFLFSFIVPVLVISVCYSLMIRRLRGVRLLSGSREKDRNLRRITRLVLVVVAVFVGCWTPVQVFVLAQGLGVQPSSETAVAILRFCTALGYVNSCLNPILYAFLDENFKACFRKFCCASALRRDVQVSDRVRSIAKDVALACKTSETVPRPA
Description: ERF_FR_GPCR_hOPRL1 is a biochemical, single-readout assay that uses extracted gene-proteins in a cell-free assay. Measurements were taken 1 hour after chemical dosing in a 96-well plate. See NOP (ORL1) Human Opioid GPCR Binding (Agonist Radioligand) Assay, Cerep.ERF_FR_GPCR_hOPRL1 is an assay component calculated from the ERF_FR_GPCR_hOPRL1 assay. It is designed to measure radioligand binding using a type of binding reporter as detected by scintillation counting with radiometry technology.Data from the assay component ERF_FR_GPCR_hOPRL1 was analyzed at the assay endpoint, ERF_FR_GPCR_hOPRL1, in the positive analysis fitting direction relative to DMSO as the negative control and baseline of activity. Using a type of binding reporter, gain-of-signal activity can be used to understand changes in binding as they relate to gene OPRL1. To generalize the intended target to other relatable targets, this assay endpoint is annotated to the gpcr intended target family, where the subfamily is opioid.
Human cells are incubated for 60 minutes at room temprature with [3H]nociceptin ligand (0.1 nM) and Nociceptin as control inhibitor. Test Sample Requirements: Minimum for 1) Screen: 60 ul of 10 mM stock -OR- 1 mg (pre-weighed) for 10 uM final testing. 2) Dose Response: 90 ul of 10 mM stock -OR- 1 mg (pre-weighed) for a top concentration at 10 uM.
For `COc1cc(CCC(=O)CC(=O)CCc2ccc(O)c(OC)c2)ccc1O`, the outcome was “inactive”.
With `CCCCC[C@H](O)CC(=O)CCc1ccc(O)c(OC)c1` the outcome was “inactive”.
`COc1cc(/C=C/C(=O)CC(=O)/C=C/c2ccc(O)c(OC)c2)ccc1O` was tested, and the AC50 was 5 µM (active).
In the case of `O=C(/C=C/c1ccc(O)cc1)CC(=O)/C=C/c1ccc(O)cc1`, the AC50 is reported as 3.86 µM (active).
